Compound activity: PubChem BioAssay, National Center for Advancing Translational Sciences (NCATS)
TDP1 cell noCPT: qHTS for Inhibitors of human tyrosyl-DNA phosphodiesterase 1 (TDP1): qHTS in cells in absence of CPT | DT40 Tdp1-/- hTDP1 cells, no CPT, ATP luminescence, 48 h | Potency, µM (titrated, usually from 46.2 µM), inactives show at the top dose activity change, negative = growth inhibition, hits mostly inhibitors | hit rate 15% among 420,000; also: nearly all actives have a fitted effect of over 55% in size
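DT40 Tdp1-/-;hTDP1 cells, no CPT (DMSO vehicle only), 400 cells/well; compounds pin-transferred; ≥48 hr, 37 °C; CellTiter-Glo 30 min RT dark, luminescence read.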
DT40 TDP1 CPT: growth inhibition of DT40 Tdp1-/-;hTDP1 cells with camptothecin (screen for TDP1 inhibitors); Potency, µM (doses to about 46.2 µM), inactives show at the highest dose activity change, negative = growth inhibition, usual class: inhibitors; hit rate 12% among 420,000; AID 686979; chicken DT40 Tdp1-/-;hTDP1 cells + 20 nM CPT, ATP luminescence, 48 h; also: nearly all actives have a fitted effect of over 55% in size
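Chicken DT40 Tdp1-/- cells complemented with human TDP1, 400 cells/well, exposed to compounds plus 20 nM camptothecin for at least 48 h at 37 C; viability read as ATP content by CellTiter-Glo luminescence.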
PLK1 PBD inh: PLK1 (human) polo-box domain binding inhibition. Plk1 PBD binding of FITC phosphopeptide, fluorescence polarization. Potency, µM, for inactives: max response, negative = inhibition, usual class: inhibitors. hit rate 2.8% among 360,000. AID 720504; also: series mostly up to about 57 µM; nearly all actives have a fitted effect of over 65% in size
Target sequence (P53350 whole entry, looked up, the tested form may be a part): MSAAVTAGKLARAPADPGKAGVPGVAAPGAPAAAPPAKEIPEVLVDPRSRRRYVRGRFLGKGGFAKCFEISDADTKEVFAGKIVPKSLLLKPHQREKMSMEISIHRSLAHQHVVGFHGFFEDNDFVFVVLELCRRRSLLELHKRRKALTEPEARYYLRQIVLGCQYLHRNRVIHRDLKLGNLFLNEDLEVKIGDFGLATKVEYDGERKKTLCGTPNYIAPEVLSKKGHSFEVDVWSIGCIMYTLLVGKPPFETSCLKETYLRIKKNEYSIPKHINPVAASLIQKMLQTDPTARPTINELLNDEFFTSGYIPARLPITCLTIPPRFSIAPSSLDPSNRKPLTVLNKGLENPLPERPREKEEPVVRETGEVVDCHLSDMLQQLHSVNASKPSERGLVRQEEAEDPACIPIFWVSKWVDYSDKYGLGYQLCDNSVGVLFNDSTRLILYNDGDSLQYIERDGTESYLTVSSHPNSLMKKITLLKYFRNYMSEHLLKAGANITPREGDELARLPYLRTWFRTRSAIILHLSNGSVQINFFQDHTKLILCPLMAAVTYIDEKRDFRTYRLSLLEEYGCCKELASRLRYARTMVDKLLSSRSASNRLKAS
KAT2A inh: blocks human GCN5L2 histone acetyltransferase | Q92830 | GCN5L2 HAT assay, ThioGlo1 CoA-SH fluorescence | Potency, µM (titrated, usually from 58.9 µM), for the others: at the top dose activity change, negative = inhibition, most hits filed as inhibitors | hit rate 0.21% among 390,000
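GCN5L2 (20nM final) in 50mM HEPES, 0.1mM EDTA pH 7.5, 0.01% Tween-20 was preincubated 15 min at room temperature with compound, then given ThioGlo1 (50uM), H3(1-25) peptide (75uM) and acetyl-CoA (70uM); CoA-thiol fluorescence (Ex340/Em540) was read at 0 and 20 min.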
TDP1 block: blocks human tyrosyl-DNA phosphodiesterase 1; Q9NUW8; AID 485290; recombinant TDP1, AlphaScreen DNA substrate cleavage; Potency, µM (top dose mostly 130 µM), for the others: at the top dose activity change, negative = inhibition, usual class: inhibitors; hit rate 0.28% among 350,000; also: nearly all actives have a fitted effect of over 40% in size
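Enzyme-compound mixtures sat 15 min at room temperature, followed by a 5 min reaction with 15 nM final substrate and 10 min with AlphaScreen beads. Recombinant human Tdp1 was used at 1 nM final.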
VDR inh: blocks the human vitamin D receptor | VDR-SRC2-3 peptide fluorescence polarization, 2 h | Potency, µM, without a hit: max response, negative = inhibition, most hits filed as inhibitors | hit rate 0.93% among 400,000
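FP read-out; VDR + SRC2-3 coactivator peptide; 23 nl compound by pintool; 2 h RT incubation; reagents held at 4 deg C, protected from light.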
An asterisk follows results filed as active; ? = inconclusive; · = no result shown; ! = a repeat was not active; [ ] = dose if it differs, or a comment. Hits are enriched below; roughly 18% of the tested compounds scored in any of these assays. Calls follow the shape of the dose curve; as a rule, active = well fitted curve in the direction sought with a large enough effect; inconclusive = small, poorly fitted or top-dose-only effect, or another doubt; inactive = no such curve, though single readings can be large; an effect the other way counts as inactive or inconclusive. % is scaled to controls: 0 for no effect and ±100 for the full control effect; potency is read from the fitted curve at half-maximal effect.

SMILES | TDP1 cell noCPT | DT40 TDP1 CPT | PLK1 PBD inh | KAT2A inh | TDP1 block | VDR inh
Cc1noc2ncnc(N3CCCC3)c12 | 1% | -21% | 2% | -5% | -3% | -19%
O=C1CCC(C(=O)OCC(=O)Nc2ccc(SC(F)F)cc2)=NN1 | -3% | 0% | -27% | · | · | ·
c1nc(NC2CCNCC2)c2cc(-c3ccoc3)ccc2n1 | -10% | ? | · | 20µM* | · | 20µM*
COc1ccc(CCNc2nc(-c3ccccn3)cs2)cc1OC | 12µM* | 16µM* | -1% | -15% | · | -2%
COc1ccc(CNc2ncnc3nc[nH]c23)cc1OC | -11% | ? | · | · | 3% | ?
CCOC(=O)/C(=N\Nc1cc(Cl)ccc1Cl)N1CCN(CC)CC1 | ? | 21µM* | -19% | 23% | 4% | -10%
Oc1cc(Nc2ccc(N3CCCCC3)cc2)cc2cccnc12 | · | · | · | -6% | · | ·
Cc1ccc(Cl)cc1-n1ncc2c(Nc3ccc4c(c3)OCCO4)ncnc21 | ? | 26µM* | · | 5% | 3% | 11%
Cc1cc(Cl)nc2c(C(C)C)cccc12 | ? | ? | 17µM* | -4% | 2% | -21%
COc1ccc(NC(=O)c2cc(C)nc3c2c(C)nn3-c2cccc(Cl)c2C)c(OC)c1 | -25% | -16% | · | 0% | -2% | -3%
O=C(CNC(=S)NC(=O)c1cccs1)c1ccccc1 | 15µM* | 16µM* | 2% | -4% | -3% | -17%
COc1cccc(CN2CCC2(C)C(=O)Nc2ccc3c(c2)OCO3)c1F (stereo not given) | ? | 23µM* | -1% | · | · | ·
Cc1cnn(C(=S)NCc2ccc(Cl)cc2)c1 | 23µM* | ? | ? | 1% | 2% | ?
CCCn1c(N)c(C(=O)CN(C)CC(=O)Nc2ccccc2C(F)(F)F)c(=O)[nH]c1=O | 21µM* | 15µM* | -7% | -5% | -2%[56.1 µM] | 5%
Cc1nn(-c2ccccc2)c(N2CCCC2)c1/C=N/NC(=O)c1cc(-c2cccs2)nc2ccccc12 | 15µM* | ? | 1% | 25% | 3% | -3%
O=C(NCc1ccccc1)c1cc(-c2cccs2)on1 | -23% | -24% | -6% | 2.5µM* | 0% | -9%
COc1ccc(CNc2ncncc2-c2ccccc2Cl)c(OC)c1 | -17% | -2% | · | -19% | · | -21%
CC1(C)Cc2cccc(OCC(=O)OCC(=O)Nc3ccc(S(N)(=O)=O)cc3)c2O1 | 3% | -17% | 4% | · | · | ·
Cc1ccc(C2C(=O)N(C3CCCCCC3)CC(=O)N2C(C)C)cc1 (stereo not given) | 26µM* | ? | · | -3% | 3% | 12%
CCCC(CCC)C(N)=O | 4% | -1% | · | · | · | ·
Cc1ccc(C)c(C(=O)COC(=O)c2ccccc2N2C(=O)C3C4CCC(C4)C3C2=O)c1 (stereo not given) | 21µM* | 21µM* | ? | -8% | 4% | -8%
O=C(OCC(=O)N(CCc1ccccc1)Cc1ccccc1)c1ccc(F)c(S(=O)(=O)N2CCOCC2)c1 | 2.9µM* | ? | 3% | · | · | 30%
CN(C)Cc1cc(C(C)(C)c2ccccc2)ccc1O | ? | 23µM* | -8% | · | · | 3%
Cc1cc(C)n2c(=O)[nH]nc2c1 | 4% | -1% | 1% | · | · | -24%
CCCCC/C=C/C=C1/C(=O)C=C[C@@H]1C/C=C\CCCC(=O)O | -30%[4.12 µM] | 1%[4.12 µM] | · | ? | 18µM*! | 20µM*
SMILES | TDP1 cell noCPT | DT40 TDP1 CPT | PLK1 PBD inh | KAT2A inh | TDP1 block | VDR inh
CNc1nc(C)cc(C)c1S(=O)(=O)c1ccc(Cl)cc1 | ? | -17% | -8% | 1% | · | 5%
C/C=C/C(=O)N[C@@H]1c2ccccc2CC[C@@H]1OCc1ccccc1 | -15% | -11% | -5% | -2% | -4%[56.1 µM] | -7%
CC(NC(=O)CN(c1ccc(Cl)cc1Cl)S(=O)(=O)c1ccccc1)c1ccccc1 (stereo not given) | ? | ? | · | -5% | -1% | -5%
CCCCC1(Br)C(=O)N(c2ccccc2)N(c2ccccc2)C1=O | 16µM* | ? | ? | -27% | 3% | 71µM*
COc1ccccc1CNC(=O)CSC1=Nc2ccccc2N=C(c2ccc(F)cc2)C1 | ? | 26µM* | · | 1% | 2% | -5%
C=C1CC[C@H](O)C/C1=C/C=C1\CCC[C@]2(C)C([C@H](C)CC[C@@H](O)C(C)(C)O)CC[C@@H]12 (stereo not given in full) | · | · | · | -18% | 2% | -2%
COc1ccc(N2CCN(C(=O)C(=O)c3cn(CC(=O)N4CCCC4)c4ccccc34)CC2)cc1 | ? | 21µM* | -5% | · | · | ·
COC(=O)[C@@H]1CCCN1Cc1ccc2c(c1)CN(Cc1ccccc1)CCO2 | -36% | 15%[9.04 µM] | · | · | · | ·
CC(=O)C1=C(O)C(=O)N(Cc2ccccc2)C1c1cccs1 (stereo not given) | -14% | 0% | -7% | -4% | -2% | -16%
N#Cc1ccc(-c2nc3ccccc3nc2-c2ccccc2)cc1C#N | 18µM* | ? | -2% | 0% | 3% | 5%
Cc1cc2c(cc1S(=O)(=O)Nc1ccc(F)cc1)n(C)c(=O)c(=O)n2C | -4% | 9% | -5% | -38% | · | 12%
Cc1ccccc1OCCSCc1nc2ccccc2[nH]1 | ? | 16µM* | -13% | 0% | 2% | -18%
O=C(N/N=C/c1cccc(O)c1)c1csc2ccccc12 | 0.65µM* | ? | -7% | 6% | 9% | 8%
CCc1ccc(NC(=O)C2CCCN(c3nnc(C)c4c(C)n(-c5ccccc5)nc34)C2)cc1 (stereo not given) | 9.2µM* | ? | · | 0% | 8% | 13%
CCN(CC)CCOC(=O)c1ccc(Nc2c3c(nc4ccccc24)CCC3)cc1 | 18µM* | ? | · | -3% | 5% | -1%
O=S(=O)(NCc1ccc(F)cc1)c1ccc2c(c1)OCCO2 | -24% | -15% | -6% | -8% | 5% | 11%
